TRPM1 prom inh: reduces MITF-dependent TRPM1 promoter luciferase signal; 0.83% of 330,000 active; SK-MEL-5 TRPM1 promoter luciferase, 24 h; inhibition, % at 12.5 µM;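 active = mean inhibition across replicates of 60% or more, whatever share of single replicates reaches that level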
CHOP inh: CHOP inhibition in unfolded protein response; CHO-K1 CHOP-promoter luciferase, tunicamycin-induced, 15-18 h; inhibition, % at 10 µM; 3.8% of 220,000 active; AID 2732;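 active = compounds that reduced the stress-induced luciferase reporter signal by more than about 70% of percent inhibition, limit read from the data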;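 also: 0% = tunicamycin plus vehicle and 100% = wells without tunicamycin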
CF NFkB inh: cystic fibrosis NF-kB activation inhibition | 0.86% of 360,000 active | inhibition, % at 5 µM | AID 588850 | KKLEB NF-kB-GFP reporter, PAF-induced, GFP fluorescence overnight;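 active = at least 50% inhibition at 5 µM, scaled per plate between neutral and stimulator controls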;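 also: PAF is a Pseudomonas aeruginosa culture filtrate used as stimulus; plate controls were PAF-stimulated DMSO wells for no effect and unstimulated DMSO wells for full effect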
Peg3 prom inh-1: inhibitors of Peg3 promoter | 1.7% of 360,000 active | inhibition, % at 20 µM | HeLa PEG-Prom luciferase reporter, luminescence, overnight;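 active = inhibition of at least 50% at 20 µM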
KKLEB tox: reduces viability of KKLEB cystic fibrosis airway cells. KKLEB CF airway cells viability, ATPlite luminescence, overnight; stronger effect = lower value; cells stimulated with P. aeruginosa culture filtrate. activity change (cytotoxicity), % at 5 µM. 0.36% of 360,000 active;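 active = corrected activity change at or below -50% at 5 µM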
HIF-2a block: HIF-2a inhibition; 786-0 RCC cells HIF-2a reporter, luciferase luminescence, overnight; 0.72% of 360,000 active; inhibition, % at 18.8 µM;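 active = inhibition of the luminescence signal of 40% or more relative to plate controls, in a single-dose primary screen at 18.75 µM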
Peg3 prom inh-2: confirmation of Peg3 promoter inhibitors. AID 602417. shares compounds with Peg3 prom inh-1. HeLa PEG-Prom luciferase reporter, luminescence, overnight. 84% of 1,300 active. inhibition, % at 20 µM;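 active = at 20 µM dose, 40% or more inhibition averaged across four replicates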
CF NFkB inh conf: confirmation of cystic fibrosis induced NF-kB inhibitors. 64% of 1,300 active. inhibition, % at 5 µM. AID 602472. KKLEB CF airway cells, PAF-induced NF-kB-GFP fluorescence, overnight. shares compounds with CF NFkB inh; in the data active = inhibition above about 40%;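 also: stimulus PAF is a Pseudomonas aeruginosa filtrate and not platelet activating factor; plate controls were DMSO wells with stimulus for no effect and unstimulated DMSO wells for full effect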
* hit, by the source's call; · = no result given. Most compounds without a hit are left out; they make up all but 4.3% or so of the library.

SMILES	TRPM1 prom inh	CHOP inh	CF NFkB inh	Peg3 prom inh-1	KKLEB tox	HIF-2a block	Peg3 prom inh-2	others
Cc1ccc2sc(N(CCCN(C)C)C(=O)c3ccc(S(=O)(=O)N(C)C4CCCCC4)cc3)nc2c1C	77*	·	36	104*	-17	-11	100*
CC1(C)Oc2ccc(C(=O)Nc3ccccc3)cc2N(CC#N)C1=O	-22	·	2	-50	-4	-110	·
COc1ccc(/C=C2\CCc3ccccc3C2=O)cc1OC	-34	-6	26	-153	-15	-152	·
CC1(Cc2cc(Cl)ccc2C(F)(F)F)C(=O)Nc2ccc(OC(F)(F)F)cc21 (stereo not given)	·	·	-13	52*	-1	10	13
O=C(c1ccccc1)N1CCN(c2ncnc3c2cnn3-c2ccccc2)CC1	-4	-12	-8	-48	-2	-128	·
O=S(=O)(NCCc1ccc(Cl)cc1)c1cccc2cccnc12	7	·	7	10	5	8	·
C/C(=N\Nc1ccc(S(N)(=O)=O)cc1[N+](=O)[O-])c1ccc2c(c1)OCO2	-13	36	-5	46	-13	0	·
CCc1ccc(/C=C2\SC(=S)N(CCCC(=O)Nc3cc(C)on3)C2=O)cc1	·	·	-12	72*	6	77*	66*
COc1ccccc1CN(C)C(=O)c1cc(-c2cc(OC)c(OC)c(OC)c2)nc2ccccc12	22	·	74*	53*	-32	-2	56*	CF NFkB inh conf=10
O=c1cc(-c2ccc(O)cc2)oc2ccc3ccccc3c12	83*	·	-262	67*	-61*	72*	75*
CCC(C)Sc1cc(-c2nc3cc(C)ccn3c2NC2CCCCC2)ccc1OC (stereo not given)	-1	·	30	26	-22	-71	·
COc1ccc(N2CCN(C(=O)CSc3ncnc4scc(-c5ccc(C)cc5)c34)CC2)cc1	12	·	0	23	-20	11	·
COc1ccc(S(=O)(=O)NCc2cccnc2)cc1NC(=O)c1ccc(Cl)cc1	7	·	9	15	-11	13	·
[O-]C(=C(C(=S)Nc1cccc2ccccc12)[n+]1ccccc1)c1ccc2c(c1)OCCO2	20	·	-21	54*	15	72*	21
CC(C)=CCc1cc(-c2oc3cc(O)cc(O)c3c(=O)c2O)ccc1O	-46	·	35	-118	15	-61	·
Cc1ccc(S(=O)(=O)NC(=O)C2(C)CCN2C(=O)CCc2ccc(Cl)cc2Cl)nc1 (stereo not given)	·	·	9	4	-2	10	·
N#C/C(=N\Nc1ccccc1)C(N)=S	13	0	18	6	-5	-7	·
Cn1c2ccccc2c2nnc(NN)nc21	21	-7	-8	16	4	-8	·
CN(CC(=O)Nc1cccc(F)c1)CC(=O)Nc1cccc(S(N)(=O)=O)c1	-4	-11	7	2	9	15	·
CCC(=O)c1ccc2c(c1)OCCO2	0	10	25	-1	1	-18	·
CCOC(=O)c1ccc(CNCc2ccc(Br)cc2)cc1	-1	51	-12	12	2	17	·
O=C(/C=C/c1ccc2ccccc2n1)N1CCN(S(=O)(=O)c2ccccc2F)CC1	29	70*	36	50*	-23	35	39
Cc1cccc(CN2C(=O)/C(=C\c3ccc(C(=O)NCCN4CCOCC4)cc3)Sc3ccccc32)c1	-2	·	82*	92*	5	9	92*	CF NFkB inh conf=-16
C[C@@H]1CC[C@]2(C(=O)O)CC[C@]3(C)C(=CCC4[C@]56CC[C@@](O)(OC5)C(C)(C)C6CC[C@]43C)C2[C@H]1C (stereo not given in full)	·	·	40	27	10	1	·
CC(C)(C)c1ccc(C(=O)Nc2cccc([N+](=O)[O-])c2)cc1	-99	51	0	-313	-33	-277	·
SMILES	TRPM1 prom inh	CHOP inh	CF NFkB inh	Peg3 prom inh-1	KKLEB tox	HIF-2a block	Peg3 prom inh-2	others
COc1ccc(CCNc2ccc(C(CC(N)=O)NC(=O)c3ccc(Br)cc3)cc2[N+](=O)[O-])cc1 (stereo not given)	2	10	6	69*	-19	20	19
N/C(=N\C(=S)Nc1ccc2c(c1)OCO2)c1ccccc1	·	·	-5	-255	-17	-285	·
CCc1ccc(OCCNc2cc(N3CCNC(C)C3)ccc2[N+](=O)[O-])cc1 (stereo not given)	79*	·	28	100*	-36	-4	100*
C[C@H](CO)N1C[C@H](C)[C@@H](CN(C)Cc2ccccc2C(=O)O)OCc2cnnn2CCCC1=O	·	·	-18	-8	18	6	·
COc1ccc(NC(=O)O/N=C/c2c(C)nn(C(C)(C)C)c2C)cc1	-70	-13	-16	-187	-1	-148	·
Cc1ccc2nsnc2c1NC(=O)CCl	-3	32	-12	5	3	7	·
CN(C)S(=O)(=O)c1cccc(NC(=O)CSc2nc3c(cc2C#N)C(=O)CC(C)(C)C3)c1	68*	-5	58*	60*	-20	-12	60*	CF NFkB inh conf=35
Cc1cccc(N=C2Sc3nc4c(C)c(C)ccc4cc3CN2CCN2CCOCC2)c1	-3	-3	0	55*	-5	-14	57*
Cc1c(OCC(=O)NC2CC(C)(C)NC(C)(C)C2)ccc2c1oc(=O)c1ccccc12	76*	·	-3	100*	-1	-11	85*
COc1ccc(-n2nc(C(=O)NCC(=O)Nc3cc(OC)c(OC)c(OC)c3)c3ccccc3c2=O)cc1OC	11	·	83*	55*	-26	6	44*	CF NFkB inh conf=90*
NC(c1csc(Nc2cnccn2)n1)C1CCCCC1 (stereo not given)	·	·	-4	-9	-4	-33	·
O=C(c1ccc(=O)[nH]n1)N1CCN(S(=O)(=O)c2ccc(C(F)(F)F)cc2)CC1	-10	·	15	-20	-12	2	·
O=[N+]([O-])c1cccc(N/N=C/c2ccc(N3CCOCC3)cc2)c1	-123	·	-16	-228	-8	-307	·
NS(=O)(=O)c1ccc(N2N=C(c3ccccc3)CC2c2ccc(Br)cc2)cc1 (stereo not given)	·	·	20	16	0	-21	·
O=C(Nc1ccccc1)c1nc[nH]c1C(=O)NCCCCNC(=O)c1[nH]cnc1C(=O)Nc1ccccc1	6	·	54*	60*	-13	4	56*	CF NFkB inh conf=59*
Clc1ccc(-c2csc3ncnc(Cl)c23)cc1	10	41	25	4	-14	-35	·
COc1ccc(-n2cc(-c3ccccc3)c3c(N4CCOCC4)ncnc32)cc1	9	81*	94*	61*	-100*	22	68*
